# Most compounds without a hit are left out; they make up all but 1.2% or so of the library.
# RGS4-Gao reg = human RGS4-Galphao interaction regulation. hit rate 0.33% among 220,000. Multiplexed bead flow cytometry, RGS4-Galphao binding; actives lie on both sides. binding response (% of control), % at 10 µM. P09471; in the data active means binding response below about 49% or above about 150%; inactive means in between;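 further: fluorescent Galphao activated with aluminum fluoride binding bead-coupled RGS4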
# Target sequence (P09471 whole entry, looked up): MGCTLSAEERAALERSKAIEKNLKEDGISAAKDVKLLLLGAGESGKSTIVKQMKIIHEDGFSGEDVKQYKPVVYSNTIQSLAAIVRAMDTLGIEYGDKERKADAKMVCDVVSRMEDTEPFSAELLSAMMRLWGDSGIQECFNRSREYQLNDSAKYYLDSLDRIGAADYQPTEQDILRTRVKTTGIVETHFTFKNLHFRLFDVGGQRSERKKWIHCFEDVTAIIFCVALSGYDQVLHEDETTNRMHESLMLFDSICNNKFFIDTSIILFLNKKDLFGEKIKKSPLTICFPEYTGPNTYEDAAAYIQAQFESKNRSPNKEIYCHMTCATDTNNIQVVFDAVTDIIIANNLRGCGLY
# Avidin bead fluor = avidin bead compound fluorescence profile | Avidin beads, compound fluorescence 488/530 nm, flow cytometry; active compounds read high | fluorescence (KMESF) at 10 µM | hit rate 0.38% among 220,000 | AID 1775; in the data active means fluorescence above about 47
# RGS7-Gao reg = human RGS7-Galphao interaction regulation | Multiplexed bead flow cytometry, RGS7-Galphao binding; actives lie on both sides | AID 1439 | hit rate 0.35% among 220,000 | binding response (% of control), % at 10 µM | P09471; in the data active means binding response below about 49% or above about 150%; inconclusive means no clear call, values can overlap the other calls; inactive means in between;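 further: fluorescent Galphao held in activated GDP-AlF4 state binding bead-coupled RGS7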
# RGS16-Gao = RGS16-Galphao interaction regulator (human); bead-based flow cytometry RGS16-Galphao binding, fluorescence; actives lie on both sides; O15492+P09471; hit rate 0.38% among 220,000; binding response (% of control), % at 10 µM;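 further: Galphao activated by GDP with aluminum fluoride before binding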
# Target sequence (O15492 whole entry, looked up): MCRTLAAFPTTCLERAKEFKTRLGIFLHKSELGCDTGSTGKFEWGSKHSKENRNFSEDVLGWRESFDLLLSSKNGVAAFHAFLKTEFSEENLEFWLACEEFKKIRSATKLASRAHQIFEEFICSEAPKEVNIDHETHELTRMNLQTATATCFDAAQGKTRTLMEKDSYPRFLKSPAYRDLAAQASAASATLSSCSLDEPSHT
# Target sequence (P09471 whole entry, looked up): as the sequence (P09471 whole entry, looked up) above
# GSH fluor = GSH bead compound fluorescence profile; AID 1776; fluorescence (KMESF) at 10 µM; GSH beads flow cytometry, compound fluorescence 488/530 nm; active compounds read high; hit rate 0.25% among 190,000; in the data active means fluorescence above about 89;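 further: glutathione beads carrying GST-tagged Bcl family fusion proteins plus one bare bead set; values are compound well signal with DMSO vehicle wells as background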
# RGS8-Gao = modulates binding of RGS8 to human Galphao. response (percent of control binding), % at 10 µM. P09471. hit rate 0.34% among 220,000. multiplexed bead flow cytometry; actives lie on both sides; in the data active means response below about 60% or above about 140%; inactive means in between;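 further: Galphao activated as the GDP aluminium fluoride complex binding bead-coupled RGS8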
# RGS4-Gao HTS = regulators of human RGS4-Galphao interaction; AID 1504; hit rate 99% among 1,600; shares compounds with RGS16-Gao; multiplexed bead flow cytometry, RGS–Galpha-o binding; RGS4–Galpha-o binding response, % at 10 µM;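 further: fluorescently labeled Galpha-o bound to GDP with aluminium fluoride binding biotinylated RGS beads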
# Avidin counter = counter-screen: compounds disrupting biotin binding to avidin beads | inhibition, % at 10 µM | streptavidin beads, fluorescein-biotin binding, flow cytometry | 1,700 tested, under 10 active | shares compounds with RGS16-Gao;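 active means inhibition above 50%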;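 further: median green fluorescence of gated singlet beads compared with DMSO control wells; 0% = DMSO wells and 100% = complete loss of bead fluorescence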
# RGS8-Gao confirm = confirmation of regulators of human RGS8-Galphao interaction. shares compounds with RGS16-Gao. bead-based flow cytometry RGS8-Galphao binding, fluorescence; actives lie on both sides. binding response (% of control), % at 10 µM. hit rate 3% among 1,700; in the data active means binding response below about 72% or above about 130%; inactive means in between;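 further: Galphao activated as GDP AlF4 complex before binding bead RGS8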
# RGS7-Gao single = RGS7-Galphao interaction regulation, single point confirmation. bead-based flow cytometry RGS7-Galphao binding; actives lie on both sides. response (percent of control binding), % at 10 µM. hit rate 7.8% among 1,700. shares compounds with RGS16-Gao; in the data active means response below about 75% or above about 130%; inactive means in between;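 further: fluorescent Galphao activated with GDP and aluminum fluoride binding bead-coupled RGS7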
# RGS16-Gao single = confirmation of regulators of human RGS16-Galphao interaction. shares compounds with RGS16-Gao. bead-based flow cytometry, RGS16-Galphao binding; actives lie on both sides. response (% of control binding), % at 10 µM. hit rate 4% among 1,700; in the data active means response below about 74% or above about 130%; inactive means in between;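 further: Galphao activated as the GDP aluminium fluoride complex binding bead-coupled RGS16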
# RGS4-Gao confirm = confirmation of regulators of human RGS4-Galphao interaction; shares compounds with RGS16-Gao; hit rate 4% among 1,700; RGS4-Galphao binding, multiplexed bead flow cytometry; actives lie on both sides; binding response (% of control), % at 10 µM; in the data active means binding response below about 74% or above about 130%; inactive means in between
# RGS19-Gao single = RGS19-Galphao interaction regulation, single point confirmation; response (percent of control binding), % at 10 µM; hit rate 5% among 1,700; AID 1841; shares compounds with RGS16-Gao; bead-based flow cytometry RGS19-Galphao binding; actives lie on both sides; in the data active means response below about 50% or above about 160%; inactive means in between;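 further: 100% = no compound control and 0% = blank background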
# * = called active by the depositor; ? = inconclusive; / = not tested or not shown; [ ] = dose if it differs, or a comment. Unless noted, how the calls were made is not given here.
SMILES,RGS4-Gao reg,Avidin bead fluor,RGS7-Gao reg,RGS16-Gao,GSH fluor,RGS8-Gao,RGS4-Gao HTS,Avidin counter,RGS8-Gao confirm,RGS7-Gao single,RGS16-Gao single,RGS4-Gao confirm,RGS19-Gao single
CNC(=O)CSc1nc2[nH]ncc2c(=O)[nH]1,99.4,28,96.5,122.8,20,106.0,/,/,/,/,/,/,/
CCc1nc(SCc2ccccn2)[nH]c(=O)c1C,103.8,12,104.3,104.1,11,102.5,/,/,/,/,/,/,/
CCCC(N)CCCCCC(=O)O (stereo unspecified),129.4,14,120.1,332.5*[activator],25,123.2,129.4*,-2.5,99.5,97.6,97.9,101.1,93.0
COc1cc2c(cc1NC(=O)CSc1nnc(Cc3cccs3)n1C)oc1ccccc12,314.7*[activator],105*,247.5*[activator],314.1*[activator],45,127.6,/,1.2,101.7,104.4,102.9,101.8,92.7
CCNC(=S)Nc1cc(-c2ccc(Cl)cc2)[nH]n1,101.1,9,105.2,102.1,25,101.6,/,/,/,/,/,/,/
O=C(O)CSc1c(-c2ccccc2)[nH]c2ccccc12,76.8,5,70.0,-3.1*,9,62.1,76.8*,-1.4,100.0,97.0,98.7,100.7,90.9
O=C(CCc1nc2ccccc2c(=O)[nH]1)Nc1ccc(Cl)c(Cl)c1,85.9,7,85.7,9.1*,4,68.9,85.9*,1.5,101.6,101.6,100.8,98.1,107.0
Cc1ccc(-n2c(SCC(=O)NCc3ccco3)nc3c([nH]c4ccccc43)c2=O)cc1,-3.0*,-1,-10.8*,-4.2*,17,6.5*,/,0.7,111.2,118.8,110.6,113.1,106.0
COc1ccc(CNC(=O)NCc2ccc(OC)c(OC)c2)cc1OC,114.9,64*,157.1*[activator],137.2,37,104.8,114.9*,-1.1,95.8,97.2,97.2,97.2,94.0
O=S(=O)(CCc1ccccc1)N1CCOCC1,48.0*,8,67.6,-84.7,9,68.5,/,-1.0,96.6,81.1,90.9,84.0,88.4
O=C(Nc1ccc(Cl)c(Cl)c1)OCCNC(=O)c1ccncc1,96.1,11,?,104.2,11,81.4,/,-0.1,102.5,106.4,105.3,103.7,92.3
O=C(CSc1nnc2scc(-c3ccccc3)n12)Nc1nsc(-c2ccccc2)n1,98.9,47,107.6,115.6,17,107.6,/,/,/,/,/,/,/
c1ccc2[nH]c(CSc3ncnc4c3oc3ccccc34)nc2c1,101.1,24,103.1,106.7,15,99.0,/,/,/,/,/,/,/
COc1ccc(N2CCN(C(C)C(=O)Nc3nnc(C)s3)CC2)cc1 (stereo unspecified),98.7,11,106.9,106.8,10,102.9,/,/,/,/,/,/,/
CCCNC(=O)CN(c1cccc(F)c1)S(C)(=O)=O,125.6,7,116.6,282.0,15,155.3*[activator],125.6*,1.8,102.9,105.5,102.9,102.3,108.3
COc1ccc(CNC(N)=O)cc1OC,100.9,12,102.6,102.4,52,101.7,/,/,/,/,/,/,/
COc1cccc(C2C(C(=O)c3cc4cccc(OC)c4o3)=C(O)C(=O)N2c2cc(C)on2)c1OC (stereo unspecified),-0.4*,-1,11.0*,1.2*,27,34.2*,/,-0.2,102.2,105.6,103.6,106.0,100.1
CCOC(=O)c1cccc(-n2c(-c3ccc(OC)cc3)nc3nc4ccccc4nc32)c1,107.8,124*,179.5*[activator],100.6,15,97.8,107.8*,0.1,95.5,103.5,100.0,100.5,90.3
CN(C)S(=O)(=O)c1cccc(C(=O)OCC(=O)NCc2ccc3c(c2)OCO3)c1,100.7,10,99.1,100.1,22,98.4,/,/,/,/,/,/,/
Cc1c(-c2n[nH]c(=S)n2-c2ccc(Br)cc2)nnn1-c1ccc(Cl)cc1,109.9,/,/,103.3,14,102.5,/,-1.9,85.6,98.2,86.2,89.5,66.9
Cc1ccc(C)c(NC(=O)CSc2nnc(-c3ccccc3)n2N)c1,119.4,6,111.8,428.1,27,141.4*[activator],119.4*,-1.2,99.8,95.3,101.1,98.4,91.4
Cc1ccc(C2CC(c3ccccc3)=NN2C(=S)Nc2ccccc2)o1 (stereo unspecified),-30.8*,-1,-7.6*,-19.6*,11,11.1*,/,1.1,94.5,99.6,97.5,97.8,97.1
Cc1ccc(N2C(=O)c3cccc4c(Oc5ccccc5[N+](=O)[O-])ccc(c34)C2=O)c(C)c1,121.5,14,122.4,235.0*[activator],2,126.5,121.5*,0.9,106.7,110.5,106.7,107.8,115.3
Cc1c(C(=O)N/N=C/c2ccc(N(C)C)cc2)[nH]c2ccc(Cl)cc12,94.0,4,95.0,22.7*,9,65.8,94.0*,-0.6,97.7,94.7,99.0,99.6,82.1
COc1cc(-c2cc(C(=O)O)c3cc4c(cc3n2)OCCO4)cc(OC)c1OC,/,/,/,/,30,/,/,2.0,99.9,101.0,99.2,101.3,104.8
SMILES,RGS4-Gao reg,Avidin bead fluor,RGS7-Gao reg,RGS16-Gao,GSH fluor,RGS8-Gao,RGS4-Gao HTS,Avidin counter,RGS8-Gao confirm,RGS7-Gao single,RGS16-Gao single,RGS4-Gao confirm,RGS19-Gao single
O=C(NCc1ccccc1Cl)c1ccc(-c2ccccc2)cc1,101.0,6,102.3,98.0,9,102.9,/,/,/,/,/,/,/
Cn1c(N)c(C(=O)Nc2c(Cl)cccc2Cl)sc1=S,99.8,4,?,102.6,/,103.6,/,/,/,/,/,/,/
CNC(=O)c1ccccc1Sc1ccccc1CO,93.8,7,?,97.5,/,80.9,/,0.0,109.6,106.1,111.5,105.8,106.3
COc1ccc(-c2ccc(SCC(=O)N3CCOCC3)nn2)cc1OC,/,/,/,/,39,/,/,-1.8,103.5,105.2,105.9,106.1,107.8
CCOC(=O)C1CCN(S(=O)(=O)Cc2ccc(Cl)cc2)CC1,170.3*[activator],/,163.5*[activator],/,34,/,/,0.3,88.2,61.5*,77.7,77.1,60.8
CCc1ccc2c(COC(=O)c3n[nH]c4ccccc34)cc(=O)oc2c1,120.3,17,111.5,268.7,26,142.8*[activator],120.3*,-0.1,98.8,92.8,96.8,97.0,84.2
CCCCN1C(=O)N(C)C2NC(=O)NC21 (stereo unspecified),99.8,10,98.1,101.8,14,98.4,/,/,/,/,/,/,/
O=c1[nH]nc(SCc2ccccc2)n1C1CC2C=CC1C2 (stereo unspecified),96.2,6,?,101.9,/,102.3,/,/,/,/,/,/,/
